8 targets from the supplement of paper PMC12067926 can be followed below.

Common to all, as to assay: relative growth (AUC of 72 h growth curve relative to DMSO control, dAUC) (ratio); higher = more growth (less inhibition), active = hit call of the paper
What all share (settings): 20 µM

Compound in test [1]: C=CCOC(Cn1ccnc1)c1ccc(Cl)cc1Cl
In short, it runs like this:
(§1)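 Cultures grown to carrying capacity in Luria–Bertani medium, drawn from Icelandic stream sediment and Silwood Park soil isolates and whole sediment communities, were diluted 1:100 into 96-well plates with each chemical at 20 µM (1% DMSO) and read at A600 hourly for 72 h. The spline-integrated area under the growth curve, divided by the mean of the DMSO controls, is reported as relative growth (dAUC). Values are means of three biological replicates.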

Compound in test [2]: CC(=O)CC(c1ccccc1)c1c(O)c2ccccc2oc1=O
In short, it runs like this:
as §1

Compound in test [3]: CC1COc2ccccc2N1C(=O)C(Cl)Cl
In short, it runs like this:
as §1

Compound in test [4]: CCCCC(CC)CN1C(=O)[C@@H]2[C@H](C1=O)[C@@H]1C=C[C@H]2C1 (mixture of isomers)
A digest of the protocol:
as §1

Compound in test [5]: CCCCCCCCc1c(CC)nc2ncnn2c1N
A digest of the protocol: as §1

Compound in test [6]: CCCCOCCOCCOCc1cc2c(cc1CCC)OCO2
In short, it runs like this:
as §1

Compound in test [7]: CCCOC(=O)NCCCN(C)C
A digest of the protocol:
as §1

Compound in test [8]: COC(=O)c1csc(C)c1S(=O)(=O)NC(=O)n1nc(OC)n(C)c1=O
A digest of the protocol: as §1

Compound in test [9]: Cc1ccc(C(C)NC(=O)[C@@H](NC(=O)OC(C)C)C(C)C)cc1
A digest of the protocol: as §1

Compound in test [10]: Cc1nn(C)c(Oc2ccccc2)c1/C=N/OCc1ccc(C(=O)OC(C)(C)C)cc1
In short, it runs like this:
as §1

Compound in test [11]: Cn1cc(C(=O)Nc2ccc(F)cc2-c2ccc(Cl)c(Cl)c2)c(C(F)F)n1
In short, it runs like this: as §1

Compound in test [12]: Cn1cc(C(=O)Nc2ccccc2-c2cc(F)c(F)c(F)c2)c(C(F)F)n1
A digest of the protocol:
as §1

Compound in test [13]: O=C(NCc1ncc(C(F)(F)F)cc1Cl)c1c(Cl)cccc1Cl
In short, it runs like this:
as §1

Compound in test [14]: Oc1c(Cl)cc(Cl)c(Cl)c1Cc1c(O)c(Cl)cc(Cl)c1Cl
In short, it runs like this: as §1

Compound in test [15]: S=C([S-])NCCNC(=S)[S-].S=C([S-])NCCNC(=S)[S-].[Mn+2].[Zn+2]
In short, it runs like this:
as §1

Compound in test [16]: c1ccc2[nH]c(-c3cscn3)nc2c1
In short, it runs like this:
as §1

Take Serratia 1 (Serratia sp. 2015-2462-01): the relative growth in test [1] is 0.919 (inactive); in test [2], 0.952 (inactive); in test [3], 0.946 (inactive); in test [4], 0.932 (inactive); in test [5], 0.971 (inactive); in test [6] it was 0.954 (inactive). For the same target, the relative growth is 0.979 (inactive) in [7]; 0.99 (inactive) in test [8]; 0.955 (inactive) in [9]; 0.973 (inactive) in test [10]; 0.949 (inactive) in test [11]; 1.02 (inactive) in test [12]. Besides, the relative growth in [13] was 0.994 (inactive); in [14], 0.00199 (active); in [15], 1.06 (inactive); in test [16] it was 0.982 (inactive).

Pseudomonas 3 (Pseudomonas mandelii): the relative growth in test [1] is 1.01 (inactive); in [2] it was 1.06 (inactive); in test [3] it was 1.07 (inactive); in test [4] it was 1.05 (inactive); in test [5], 0.984 (inactive); in [6] it was 1.04 (inactive). The relative growth was 1.04 (inactive) in [7]; 1.04 (inactive) in test [8]; 1.08 (inactive) in test [9]; 1.09 (inactive) in test [10]; 1.03 (inactive) in test [11]; 1 (inactive) in [12]. For the same target, the relative growth was 0.984 (inactive) in test [13], 0.00168 (active) in test [14], 0.907 (inactive) in test [15] and 0.96 (inactive) in [16].

Consider Arthrobacter 2 (Arthrobacter humicola), for which the relative growth in [1] was 0.195 (active); in test [2], 0.972 (inactive); in [3] it was 0.871 (inactive); in test [4] it was 0.869 (inactive); in [5], 0.929 (inactive); in [6], 0.384 (active). Further, the relative growth in test [7] was 1.07 (inactive); in test [8], 1 (inactive); in test [9] it was 0.87 (inactive); in test [10] it was 0.771 (inactive); in [11], 0.627 (inactive); in [12] it was 0.983 (inactive). The relative growth in [13] was 0.96 (inactive); in [14] it was 0.00995 (active); in test [15] it was 0.932 (inactive); in test [16] it was 1.19 (inactive).

In the case of “Prolinoborus 1 (Prolinoborus fasciculus)”, the relative growth in test [1] is 0.664 (active); in test [2], 0.986 (inactive); in [3] it was 0.921 (inactive); in test [4], 0.937 (inactive); in [5], 0.883 (inactive); in [6], 0.915 (inactive). The relative growth in test [7] was 1.04 (inactive); in [8], 1.02 (inactive); in test [9] it was 1.02 (inactive); in test [10] it was 0.945 (inactive); in test [11], 0.947 (inactive); in [12], 1.01 (inactive). In addition, the relative growth in test [13] is 0.999 (inactive); in test [14], 0.0191 (active); in [15] it was 0.861 (inactive); in test [16] it was 0.964 (inactive).

Turning to “Flavobacterium 2 (Flavobacterium succinicans)”, the relative growth in test [1] was 0.489 (active); in test [2] it was 0.983 (inactive); in test [3] it was 0.926 (inactive); in test [4], 0.916 (inactive); in test [5], 0.961 (inactive); in [6] it was 0.976 (inactive). The relative growth in test [7] was 1.03 (inactive); in test [8], 1 (inactive); in test [9], 0.933 (inactive); in test [10] it was 0.952 (inactive); in test [11], 0.849 (inactive); in [12], 0.962 (inactive). Also, the relative growth is 0.966 (inactive) in test [13], 0.0105 (active) in test [14], 1.13 (inactive) in test [15] and 1.03 (inactive) in test [16].

Sphingomonas 2 (Sphingomonas sp.): the relative growth in test [1] is 0.991 (inactive); in [2], 1.2 (inactive); in test [3], 1.09 (inactive); in test [4] it was 1.07 (inactive); in test [5] it was 1.13 (inactive); in test [6], 0.821 (inactive). Also, the relative growth is 0.956 (inactive) in test [7]; 1.14 (inactive) in test [8]; 1.08 (inactive) in test [9]; 1.14 (inactive) in test [10]; 0.555 (active) in test [11]; 1.02 (inactive) in test [12]. The relative growth was 1.09 (inactive) in test [13], 0.0196 (active) in [14], 0.975 (inactive) in test [15] and 1.02 (inactive) in test [16].

For the target Community 6, the relative growth in test [1] is 0.861 (inactive); in [2], 0.916 (inactive); in test [3], 0.942 (inactive); in [4], 0.75 (inactive); in test [5], 1.02 (inactive); in test [6] it was 0.907 (inactive). Moreover, the relative growth was 1.02 (inactive) in test [7]; 1.01 (inactive) in [8]; 0.928 (inactive) in [9]; 0.712 (inactive) in test [10]; 0.852 (inactive) in [11]; 1.06 (inactive) in test [12]. In addition, the relative growth in [13] was 0.966 (inactive); in [14], 0.442 (active); in test [15], 1.16 (inactive); in test [16] it was 1.01 (inactive).

In the case of Oryzobacter 1 (Oryzobacter terrae), the relative growth in test [1] was 0.0303 (active); in test [2], 1.04 (inactive); in test [3], 1.15 (inactive); in test [4] it was 1.27; in test [5] it was 1.07 (inactive); in test [6], 1.18 (inactive). The relative growth was 1.02 (inactive) in [7]; 1.13 (inactive) in [8]; 1.09 (inactive) in test [9]; 1.17 (inactive) in test [10]; 1.12 (inactive) in test [11]; 0.91 (inactive) in [12]. Moreover, the relative growth is 1.06 (inactive) in test [13], 0.00191 (active) in test [14], 0.909 (inactive) in test [15] and 1.15 (inactive) in test [16].
